Experimental data: PubChem BioAssay (EPA / NIEHS)
Active and inactive are the calls of the source. Rule for the calls: active = hit-call score of the fitted dose curve at least 0.9, where 1 is the maximum; inactive = score below 0.9.

biological target: Estrogen receptor (Homo sapiens) (UniProt P03372); experiment: OT_ERa_GFPERaERE_0480: Odyssey Thera (OT) 8-hour HeLa Transcription Induction Assay for Estrogen Receptor (AID 2283381)
Experimental: OT_ERa_GFPERaERE_0480 is a cell-based, single-readout assay that uses HeLa, a human cervix cell line, with measurements taken at 8 hours after chemical dosing in a 384-well plate.OT_ERa_GFPERaERE_0480 is one of one assay component(s) measured or calculated from the OT_ERa_GFPERaERE_0480 assay. It is designed to make measurements of fluorescent protein induction, a form of inducible reporter, as detected with optical microscopy: fluorescence microscopy signals by Microscopy technology.Data from the assay component OT_ERa_GFPERaERE_0480 was analyzed into 1 assay endpoint. This assay endpoint, OT_ERa_EREGFP_0480, was analyzed in the positive analysis fitting direction relative to DMSO as the negative control and baseline of activity. Using a type of inducible reporter, measures of receptor for gain-of-signal activity can be used to understand the reporter gene at the pathway-level as they relate to the gene ESR1. Furthermore, this assay endpoint can be referred to as a primary readout, because the performed assay has only produced 1 assay endpoint. To generalize the intended target to other relatable targets, this assay endpoint is annotated to the nuclear receptor intended target family, where the subfamily is steroidal.
All assay endpoints are quantified using high content image analysis algorithms.

Sequence of Estrogen receptor (Homo sapiens) (P03372 whole entry, looked up): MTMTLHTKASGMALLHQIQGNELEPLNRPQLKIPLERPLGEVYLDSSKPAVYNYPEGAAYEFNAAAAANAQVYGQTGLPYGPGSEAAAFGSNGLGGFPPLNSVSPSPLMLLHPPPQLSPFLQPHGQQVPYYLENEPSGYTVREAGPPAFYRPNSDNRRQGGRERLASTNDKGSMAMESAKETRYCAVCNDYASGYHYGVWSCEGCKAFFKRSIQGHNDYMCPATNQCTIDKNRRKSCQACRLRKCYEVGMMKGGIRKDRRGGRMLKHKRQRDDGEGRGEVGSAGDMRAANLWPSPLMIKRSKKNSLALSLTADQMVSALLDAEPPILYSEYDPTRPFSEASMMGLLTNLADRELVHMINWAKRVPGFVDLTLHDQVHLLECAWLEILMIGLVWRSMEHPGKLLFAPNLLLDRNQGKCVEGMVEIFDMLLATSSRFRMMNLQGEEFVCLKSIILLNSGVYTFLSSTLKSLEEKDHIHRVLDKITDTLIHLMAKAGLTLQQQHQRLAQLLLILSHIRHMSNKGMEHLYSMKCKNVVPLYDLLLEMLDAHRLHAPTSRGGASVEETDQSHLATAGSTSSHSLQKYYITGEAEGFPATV

| Compound | outcome | AC50 |
| --- | --- | --- |
| CCOc1ccc(N)cc1 | inactive |  |
| O=S1(=O)OC(c2cc(Br)c(O)c(Br)c2)(c2cc(Br)c(O)c(Br)c2)c2ccccc21 | inactive |  |
| Oc1c(Br)cc(Br)cc1Br | inactive |  |
| CC(=Cc1ccccc1)[N+](=O)[O-] |  | 16.6 µM (active) |
| Cc1cc(Cl)ccc1OC(C)C(=O)O (stereo unspecified) | inactive |  |
| O=C1c2ccccc2C(=O)C1C(=O)C(c1ccccc1)c1ccc(Cl)cc1 (stereo unspecified) | inactive |  |
| CCCCCCCCCCCCN(C)C | inactive |  |
| O=S1OC[C@@H]2[C@H](CO1)[C@]1(Cl)C(Cl)=C(Cl)[C@@]2(Cl)C1(Cl)Cl (stereo partly specified) |  | 12.6 µM (active) |
| N#Cc1cccnc1 | inactive |  |
| CC(C)N(C(=O)CCl)c1ccccc1 | inactive |  |
| O=[N+]([O-])c1ccc(Cl)c([N+](=O)[O-])c1 |  | 8.64 µM (active) |
| CCC[CH2][Sn]([Cl])([Cl])[CH2]CCC |  | 1.76 µM (active) |
| CNC(=O)O/N=C/C(C)(C)S(C)(=O)=O | inactive |  |
| O=C(NC(=O)c1c(F)cccc1F)Nc1ccc(Cl)cc1 | inactive |  |
| CCCSP(=S)(OCC)Oc1ccc(SC)cc1 (stereo unspecified) | inactive |  |
| O=C(O)COc1ccc(Cl)cc1 | inactive |  |
| C=CCN=C=S | inactive |  |
| N#CCC#N | inactive |  |
| CCOCn1c(-c2ccc(Cl)cc2)c(C#N)c(Br)c1C(F)(F)F | inactive |  |
| O=C(NC(=O)c1c(F)cccc1F)Nc1cc(Cl)c(OC(F)(F)C(F)C(F)(F)F)cc1Cl (stereo unspecified) | inactive |  |
| O=CCCl | inactive |  |
| CC(O)(CS(=O)(=O)c1ccc(F)cc1)C(=O)Nc1ccc(C#N)c(C(F)(F)F)c1 (stereo unspecified) |  | 12.8 µM (active) |
| CC(C)=CC1C(C(=O)OCc2cccc(Oc3ccccc3)c2)C1(C)C (stereo unspecified) | inactive |  |
| CCN(CCO)CCO | inactive |  |
| O=C(CCl)Nc1ccccc1 |  | 84.8 µM (active) |
| N#CCCC(Br)(C#N)CBr (stereo unspecified) | inactive |  |
